Results on seven sequences are retold here after the supplement of paper PMC6555819.

Common to all, as to test: PBM binding z-score (relative to random genomic background probes); higher = stronger binding; sequences stand for … in GC…GCGATTGACAGCGTAGAATGAAGG
Test [1] relates to PPARg:RXRa DBDmut IVT, anti-RXR (DBD mutation: RXRa K156A/R161A, NR concentration 270 nM, RXRa partner concentration 90 nM). Summed up: (§1)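 On custom Agilent 4×180K arrays, double-stranded probes with 34-nt variable regions carried direct-repeat seeds, single-nucleotide variants, half-site ablations or random human genomic background. Ligand-free nuclear receptor dimers were applied for 1 h, and binding was read with antibodies against each partner (one per run). Binding z-scores come from regression-normalized fluorescence, with the random background probes as reference.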

Test [2] has as its system PPARg:RXRa IVT, anti-PPARg (NR concentration 270 nM, RXRa partner concentration 90 nM). A digest of the protocol: as §1
Test [3] has as its system PPARg DBDmut:RXRa IVT, anti-PPARg (DBD mutation: PPARg1 K132A/R137A, NR concentration 270 nM, RXRa partner concentration 90 nM). Summed up:
as §1

The subject of test [4] is PPARg DBDmut IVT, anti-PPARg (DBD mutation: PPARg1 K132A/R137A, NR concentration 270 nM). A digest of the protocol: as §1
Test [5] has as its system PPARg homodimer (NR concentration 180 nM). A digest of the protocol: as §1
Test [6] relates to PXR:RXRa (NR concentration 270 nM, RXRa partner concentration 90 nM). A digest of the protocol:
as §1

Test [7] concerns PXR homodimer (NR concentration 270 nM). Summed up:
as §1

In test [8] the test system is RARa:RXR (NR concentration 270 nM, RXRa partner concentration 90 nM). A digest of the protocol:
as §1

Test [9] has as its system RARa homodimer (NR concentration 270 nM). Summed up:
as §1

In test [10] the test system is RARb:RXRa (NR concentration 270 nM, RXRa partner concentration 90 nM). A digest of the protocol: as §1
In test [11] the test system is RARb homodimer (NR concentration 270 nM). A digest of the protocol: as §1
The test system of test [12] is RARg:RXRa (NR concentration 270 nM, RXRa partner concentration 90 nM). Summed up:
as §1

In test [13] the test system is RARg homodimer (NR concentration 270 nM). Summed up: as §1
For test [14], the system named is RXRa DBDmut IVT, anti-RXR (DBD mutation: RXRa K156A/R161A, NR concentration 90 nM). Summed up: as §1
Test [15] deals with RXRa homodimer (NR concentration 180 nM). A digest of the protocol: as §1
Test [16] deals with THRa:RXRa (NR concentration 90 nM, RXRa partner concentration 90 nM). A digest of the protocol:
as §1

The subject of test [17] is THRa homodimer (NR concentration 90 nM). Summed up:
as §1

Test [18] relates to VDR homodimer (NR concentration 270 nM). A digest of the protocol:
as §1

As for TCTATTTGGTCACGGAGGTCACACACGACGGGTA, the PBM binding z-score was found to be 2.53 in [1]; 4.35 in test [2]; 4.5 in test [3]; 3.22 in [4]; 3.91 in test [5]; 4.86 in test [6]. Further, the PBM binding z-score came to 2.58 in test [7]; 4.88 in [8]; 2.06 in test [9]; 4.21 in test [10]; 4.61 in [11]; 4.91 in [12]. In addition, the PBM binding z-score in test [13] was found to be 5.19; in test [14], 1.87; in [15] it was 5.34; in test [16], 3.82; in [17], 3.38; in test [18], 3.22.
With TAACCAAGGTGAGCTGAGGTCGTTGATCCAACTC, the PBM binding z-score was 0.67 in [1]; 1.99 in [2]; -0.13 in test [3]; 0.366 in [4]; -0.0916 in [5]; 4.88 in [6]. For the same sequence, the PBM binding z-score in [7] is 0.136; in test [8] it was 1.74; in [9] it was -0.541; in test [10], 1.81; in test [11], 1.63; in test [12], 1.33. For the same sequence, the PBM binding z-score in test [13] is 0.926; in test [14] it was -0.0437; in test [15], 1.58; in [16], 4.65; in test [17], 1.86; in test [18] it was 1.81.
In the case of CAAACTAGGTCACTGGAAGGTCAAAGTCCGCATG, the PBM binding z-score came to 8.42 in [1]; 8.89 in [2]; 7.66 in test [3]; 2.9 in test [4]; 9.82 in [5]; 5.36 in [6]. The PBM binding z-score in test [7] amounted to 2.12; in [8], 7.1; in [9], 3.34; in [10], 4.9; in [11], 5.21; in [12], 7.66. The PBM binding z-score in test [13] is 6.65; in test [14] it was 1.96; in test [15], 5.54; in test [16], 4.3; in test [17] it was 2.43; in test [18], 3.86.
Regarding TAGCCTAGGTCATTGGGCCAGGATAGTACGCATC, the PBM binding z-score worked out at 2.04 in [1]; 3.75 in test [2]; 0.235 in test [3]; 0.25 in [4]; 0.798 in test [5]; 1.05 in [6]. Besides, the PBM binding z-score was -0.39 in test [7]; 1.99 in test [8]; -0.0581 in test [9]; 3.49 in test [10]; 2.8 in [11]; 3.79 in test [12]. The PBM binding z-score in [13] is 4.56; in [14] it was 1.25; in [15], 2.67; in [16], 2.74; in test [17], 0.55; in [18], 0.858.
Take CCTCGGAGGACAGAAGGTGAGAGCTGTCCGCTTT: the PBM binding z-score in test [1] was -0.327; in test [2] it was 0.0317; in [3] it was -1.56; in test [4], -1.59; in [5], 0.19; in test [6], -0.301. For the same sequence, the PBM binding z-score in [7] is -0.684; in test [8], 0.317; in [9], -0.413; in test [10] it was 1.09; in [11], 1.05; in test [12] it was 0.543. Besides, the PBM binding z-score in test [13] is 0.503; in test [14], -0.26; in test [15], -0.253; in [16] it was 0.747; in test [17], -0.514; in [18] it was -0.603.
As for CGAACGTGGGCATGAGTTGATAGCAAATGCCGAT, the PBM binding z-score in test [1] was -0.469; in test [2], -0.859; in test [3], -1.14; in test [4], -1.08; in [5], -1.28; in test [6] it was -0.855. Also, the PBM binding z-score in test [7] was -0.719; in test [8], -1.12; in test [9] it was -0.791; in test [10] it was -0.401; in [11], -0.844; in [12], -0.563. For the same sequence, the PBM binding z-score is -0.218 in [13]; 0.0414 in test [14]; -0.376 in test [15]; -0.695 in [16]; -1.12 in test [17]; -0.195 in [18].
As for ATCTCTAGGTAAAGTTCAGTCAAAGATCGATAGA, the PBM binding z-score in [1] is 1.91; in [2] it was 2.68; in test [3], 1.08; in [4], 1.44; in [5], 1.63; in test [6] it was 2.32. Besides, the PBM binding z-score in test [7] was 1.93; in test [8] it was 1.48; in test [9] it was 1.68; in test [10], 2.55; in [11], 2.8; in test [12], 2.17. Moreover, the PBM binding z-score in test [13] came out at 2.39; in [14], 1.6; in [15], 1.35; in test [16], 1.46; in test [17], 0.288; in test [18], 2.11.
